Test results published in PubChem BioAssay AID2566 (National Center for Advancing Translational Sciences (NCATS), 2010).
Inconclusive results are not listed. The source made the active and inactive calls.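 Rule for the calls: active = compound that pushes labeled neuropeptide S off its receptor in a binding test; inconclusive = all other tested compounds; inactive = none, nothing was called inactive.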

Biological target: Neuropeptide S receptor (Homo sapiens) (UniProt Q6W5P4)
Assay: Confirmation Concentration-Response Assay for Antagonists of the Neuropeptide S Receptor: Radioligand Displacement, SAR for Probe
Details: CHO-hNPSR, [125I]Y10-NPS displacement, 1.5 h
From the text: NIH Chemical Genomics Center [NCGC] NIH Molecular Libraries Probe Production centers Network [MLPCN] MLPCN Grant: X01-DA026210-01 Assay Submitter (PI): Heilig, Markus Alexander NCGC Assay Overview: Neuropeptide S receptor (NPSR), previously known as GPR154, is a recently de-orphanized G protein coupled receptor. Its endogenous ligand is the 20 amino acids peptide Neuropeptide S (NPS). […] NPS and its receptor are found in various tissues. Specifically they are highly expressed in brain areas that have been implicated in modulation of arousal, stress and anxiety. Central administration of NPS in mice produces an unusual profile of activity by inducing wakefulness and arousal, while at the same time suppressing anxiety. Therefore, NPSR may represent a novel drug target for the treatment of sleep and anxiety disorders. As one method of confirming the specific activity of compounds active in the primary screen (AID 1461), we developed an assay to measure the displacement of radio-labeled native ligand, NPS, from its receptor in vitro.
The assay was carried out as described (Xu et al. (2004) Neuron, 43: 487-497) with minor modification. Y10-NPS labeled with 125I was bought from NEN Perkin Elmer (Boston, MA). […] Nonspecific binding was determined in the presence of 1 uM unlabeled human NPS. […] Bound radioactivity was counted in a liquid scintillation counter.

Neuropeptide S receptor (Homo sapiens), sequence (Q6W5P4 whole entry, looked up): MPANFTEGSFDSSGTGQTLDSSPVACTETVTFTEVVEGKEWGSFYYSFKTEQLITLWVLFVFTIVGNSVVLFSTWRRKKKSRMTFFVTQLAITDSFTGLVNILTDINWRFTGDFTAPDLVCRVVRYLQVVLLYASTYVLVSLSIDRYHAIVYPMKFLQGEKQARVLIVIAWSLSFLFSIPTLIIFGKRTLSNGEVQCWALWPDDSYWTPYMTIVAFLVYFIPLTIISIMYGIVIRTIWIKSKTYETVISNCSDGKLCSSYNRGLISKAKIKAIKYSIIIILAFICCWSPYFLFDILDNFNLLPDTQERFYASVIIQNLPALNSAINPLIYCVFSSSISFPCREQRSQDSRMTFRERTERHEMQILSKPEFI

Row | Structure (SMILES) | Potency
1 | Cc1c(P(=S)(c2ccccc2)c2ccccc2)[n+]2ccccc2n1C | 84.3 nM (active)
2 | Cc1c(P(=S)(c2ccccc2)c2ccccc2)[n+]2ccccc2n1C/C=C/c1ccccc1 | 1 nM (active)
